Among all 71,000 compounds or so, about 65 (0.09%) were called active. Shown is part of a subset that was picked to be rich in actives. Entries that show only a call come without a potency. A number with no mark means an inactive call. Calls follow the shape of the dose curve; as a rule, active = well fitted curve in the direction sought with a large enough effect; inconclusive = small, poorly fitted or top-dose-only effect; inactive = flat fitted curve, though single readings scatter.
Potency is read from the fitted curve at half-maximal effect.

Sequence of Beta-lactamase (Escherichia coli (strain K12)) (P00811 whole entry, looked up): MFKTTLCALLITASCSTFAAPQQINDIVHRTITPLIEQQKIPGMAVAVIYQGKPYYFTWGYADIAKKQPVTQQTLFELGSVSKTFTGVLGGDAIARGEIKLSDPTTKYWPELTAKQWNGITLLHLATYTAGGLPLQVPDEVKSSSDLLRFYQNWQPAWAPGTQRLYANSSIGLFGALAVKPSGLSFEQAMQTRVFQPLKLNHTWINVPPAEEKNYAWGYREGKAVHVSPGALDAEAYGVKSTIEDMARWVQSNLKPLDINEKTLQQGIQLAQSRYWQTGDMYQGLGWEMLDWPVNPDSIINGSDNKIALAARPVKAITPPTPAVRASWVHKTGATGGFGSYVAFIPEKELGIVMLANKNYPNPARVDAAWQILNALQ

The target in this test is Beta-lactamase (Escherichia coli (strain K12)) (UniProt P00811). In words: Promiscuous and Specific Inhibitors of AmpC Beta-Lactamase (assay with detergent). Conditions: purified AmpC, nitrocefin hydrolysis with detergent; series mostly up to 28.7 µM. On the procedure:
NIH Molecular Libraries Screening Centers Network [MLSCN]
NIH Chemical Genomics Center [NCGC]
PI Name: Shoichet, Brian K.
This aggregation profiling approach exploits the sensitivity of aggregate formation to detergent. Inhibition of b-lactamase is measured in the presence and absence of 0.01% Triton X-100. This particular assay had the prescence of 0.01% Triton X-100. See Pubchem assay "Promiscuous and Specific Inhibitors of AmpC Beta-Lactamase (assay without detergent)" for related screen. Compounds that inhibit only in the absence of detergent are considered likely promiscuous aggregators.
A screen of 1,030 compounds was performed in Brian Shoichet's lab in 96-well format. AmpC activity was measured by following the absorbance at 480 nm. Nitrocefin is a chromogenic substrate: while nitrocefin is yellow (lmax 390 nm), the product of its hydrolysis is red (lmax 486 nm, 17,000 M-1). AmpC beta lactamase was provided by Brian Shoichet and Brian Feng, UCSF.
NCGC Assay Protocol Summary:
20 mM phosphate buffer, pH 7.0
Triton X-100: No Detergent screen: 0.0001%, Detergent screen: 0.01%.
Buffer in columns 3 and 4 as negative control (no enzyme).
5.3 nM AmpC in columns 1, 2, 5-48. Titration of UCSF compound 9 control (from 10 mM, then 1:2) pin-transferred to column 2. Column 1 is neutral (100% activity).
Six uL of reagents were dispensed to 1536-well Greiner black clear bottom plates. Compounds and controls (23 nL) were transferred via Kalypsys PinTool. The plates were incubated for 15 min at room temperature, and then 2 uL of 800 uM solution of nitrocefin was added to start the reaction. The plates were immediately transferred to and read every 20 seconds for 4 min on ViewLux (Perkin-Elmer) High-throughput CCD imager using 480 nm absorbance protocol. During dispense, reagent bottles were kept submerged into 4 deg C water bath.
Keywords: NIH Roadmap, MLSCN, MLI, MLSMR, qHTS, NCGC, AmpC Beta-Lactamase, Aggregation
Turning to `CC(C)(O/N=C(\C(=O)N[C@@H]1C(=O)N2C(C(=O)[O-])=C(C[n+]3ccccc3)CS[C@@H]12)c1csc(N)n1)C(=O)O`, the Potency was 3.98 µM (active).

Regarding `COc1ccc(-c2nc3cnc(N(C)C)nc3n(Cc3cccs3)c2=O)cc1`, the activity change, negative = inhibition entry was “inactive”.

With `O=C(CN1C(=O)CCC1=O)Nc1ccc(S(=O)(=O)N2CCOCC2)cc1`, the activity change, negative = inhibition result is “inactive”.

In the case of `CC(C)N(C(=O)COC(=O)c1ccccc1C(=O)N1CCN(c2ccc(F)cc2)CC1)C(C)C`, the activity change, negative = inhibition result is “inactive”. Still for that read-out and setting: for `CCOC(=O)C1C(=O)C=C(c2ccc(OC)cc2)CC1c1ccco1` (configuration not stated) the value was “inactive”. For `CCOc1cc2[nH]c(=S)n(CCCN3CCCC3=O)c(=O)c2cc1OCC`, the activity change, negative = inhibition entry is “inactive”. With `COc1ccc(CCN2CNc3c(c(=O)n(C)c(=O)n3C)C2)cc1OC`, the activity change, negative = inhibition entry was “inactive”. Same read-out and setting: for `COC(=O)c1ccccc1NC(=O)CSc1ccccn1` the value was “inactive”.

`O=C(C(NS(=O)(=O)c1cccc2nsnc12)c1ccccc1)N1CCN(c2ccccn2)CC1` (configuration not stated): the activity change, negative = inhibition result was “inactive”. With `Nc1nonc1-c1noc(-c2ccc(Br)o2)n1`, the activity change, negative = inhibition result was “inactive”. As for `COC(=O)c1sc(=S)n(-c2ccccc2)c1N`, the activity change, negative = inhibition entry is “inactive”. Still for that read-out and setting: for `c1nnc2c3c4c(sc3ncn12)CCC4` the value was “inactive”; for `COc1cccc(NC(=O)c2ccccc2SC)c1`, “inactive”; for `O=C(O)C(=O)Cc1ccc2c(c1)OCO2`, -2% [at 5.75 µM]. Consider `CCOC(=O)C1CCN(C(=O)C2CCN(S(=O)(=O)N3CCCC3)CC2)CC1`, for which the activity change, negative = inhibition entry is “inactive”.

In the case of `O=S(=O)(c1ccc(OCC(O)CN2CCN(c3ccccc3Cl)CC2)cc1)N1CCOCC1` (configuration not stated), the activity change, negative = inhibition entry is “inactive”. Regarding `COC(=O)[C@@]1(Cc2ccccc2)[C@H]2c3cc(C(=O)N4CCCC4)n(Cc4ccc(C)o4)c3C[C@H]2CN1C(=O)c1ccccc1`, the activity change, negative = inhibition result is “inactive”.

Regarding `CC(=NCc1ccco1)C1=C(O)c2ccccc2C1=O`, the activity change, negative = inhibition result is “inactive”. `Cc1ccc(C)n1-c1ccncc1`: the activity change, negative = inhibition result is “inactive”.

Take `Cc1ccc(Cn2nnc3c(=O)n(CC(=O)N4CCCCC4)cnc32)cc1`: the activity change, negative = inhibition entry is “inactive”. As for `COc1ccc(C(=O)Nc2c(N)nc(SCC(=O)N3CCC(C)CC3)[nH]c2=O)cc1OC`, the activity change, negative = inhibition entry was “inactive”. Turning to `CCn1c(=O)cc(SCC(=O)NCc2ccc3c(c2)OCO3)c2ccccc21`, the activity change, negative = inhibition result is “inactive”. In the case of `COc1cccc2sc(Nc3nc(C)c(C(C)=O)s3)nc12`, the activity change, negative = inhibition entry was “inactive”. Regarding `Nc1scc(-c2ccncc2)c1Cl`, the activity change, negative = inhibition result is “inactive”. Regarding `CC(C)c1cc(CN(C)C)c(O)c(C(C)(C)C)c1`, the activity change, negative = inhibition is -4.5% [at 5.75 µM].

As for `O=C(CSc1nnc(-c2ccco2)o1)NCC(=O)c1ccccc1`, the activity change, negative = inhibition result is “inactive”. Turning to `COc1ccc(CCNC(=O)CSc2nc(C)nc3c2oc2ccccc23)cc1OC`, the activity change, negative = inhibition result was “inactive”. As to `CSCCC(NC(N)=O)C(=O)N(C)CC(=O)Nc1ccc(C)cc1` (configuration not stated), the activity change, negative = inhibition entry was “inactive”.

Regarding `Cc1ccc2c(CSc3nncs3)cc(=O)oc2c1`, the activity change, negative = inhibition entry was “inactive”. Same read-out and setting: the value for `N#Cc1c2c(c(N3CCN(CCO)CC3)n3c1nc1ccccc13)CCCC2` was “inactive”.

Turning to `COc1ccccc1-n1nnnc1S(=O)(=O)Cc1ccc(Cl)cc1`, the activity change, negative = inhibition result is “inactive”. With `CCOC(=O)c1cc(-c2nnc(-c3cc(OC)c(OC)c(OC)c3)o2)c(C)nc1C`, the activity change, negative = inhibition entry is “inactive”. As to `CCC(=O)Nc1ccc2c(c1)nc(CCN1CCN(C)CC1)n2C`, the activity change, negative = inhibition entry is “inactive”. The same measure, in the same setting: the value for `Cc1ccc(-c2ccc(=O)n(CC(=O)NCCCN3CCCCC3)n2)cc1` was “inactive”.

Take `COc1ccc(-n2ncc3c(N4CCCc5ccccc54)ncnc32)cc1`: the activity change, negative = inhibition result is “inactive”. For the compound `CCC(=O)Nc1ccccc1N1CCN(S(C)(=O)=O)CC1`, the activity change, negative = inhibition result is “inactive”. Turning to `Cc1ccn2cc(-c3nonc3C)cc2c1`, the activity change, negative = inhibition entry is “inactive”. On to `CC(C)c1cc(C(=O)O)on1`, for which the activity change, negative = inhibition entry was “inactive”. `COc1ccccc1OCCOc1ccc(/C=N/n2cnnc2)cc1`: the activity change, negative = inhibition entry was “inactive”. Turning to `CCCCc1nc2ccccc2c(NC(=O)CN2CCN(C)CC2)c1CCC`, the activity change, negative = inhibition entry was “inactive”.

In the case of `CCCC(=O)C1=C(N(C)c2ccccc2)CC(C)(C)C(C(=O)OC)C1=O` (configuration not stated), the activity change, negative = inhibition result is “inactive”.

Take `O=C(NCc1ccccn1)Nc1ccc(F)cc1`: the activity change, negative = inhibition result was “inactive”. As to `CCCCSc1nnc(-c2ccc(NC(=O)CC)cc2)n1C`, the activity change, negative = inhibition result was “inactive”. Turning to `COc1ccc(OC)c(C2N(c3ccccn3)C(=O)C3CCCN32)c1` (configuration not stated), the activity change, negative = inhibition result is “inactive”.

As for `O=C1c2oc3ccccc3c(=O)c2C(c2cccc(O)c2)N1c1ccccn1` (configuration not stated), the activity change, negative = inhibition result was “inactive”. Regarding `CCS(=O)(=O)n1nc(-c2ccccc2)nc1SCc1ccccc1`, the activity change, negative = inhibition entry was “inactive”. On to `O=C1c2ccccc2C(Nc2ccc3c(c2)OCCO3)N1Cc1ccco1` (configuration not stated), for which the activity change, negative = inhibition result was “inactive”. Take `COC(=O)c1oc2ccc(Br)cc2c1NC(C)=O`: the activity change, negative = inhibition result was “inactive”. On the same count and under the same terms, for `CCCn1c(SCC(N)=O)nnc1C(C)C` the value was “inactive”; for `O=C(CCn1c(=O)oc2ccccc21)Nc1ccon1`, “inactive”. Take `C[C@@H](C(=O)Nc1ccc2ccccc2c1)[C@@H]1C[C@@]1(C)[C@@H](NC(=O)c1cccnc1)c1ccccc1`: the activity change, negative = inhibition entry is “inactive”. As for `CCn1c(-c2cc(OC)ccc2OC)csc1=Nc1c(C)n(C)n(-c2ccccc2)c1=O`, the activity change, negative = inhibition result was “inactive”.

The values above are taken from PubChem BioAssay AID584 (National Center for Advancing Translational Sciences (NCATS), 2007).
